# Assay outcomes from PubChem BioAssay.
# In the library only some 1.6% were active in any assay of this set; here they are far more common.
# KCNQ2 enhance – potentiators of rat KCNQ2 potassium channel; O88943; CHO-K1 KCNQ2, FluxOR thallium flux fluorescence; hits give high values; B-score at 10 µM; hit rate 0.54% among 310,000;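 active means fluorescence ratio B-score at least 3 SD of library B-scores, with initial fluorescence B-score within 3 of them, cut at about 5.3 in these data; same plate scores as AID 2156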;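 further: B-score of peak minus minimum over baseline fluorescence ratio after K+ and Tl+ stimulus; positive B-score means potentiation of KCNQ2 with more thallium influx and brighter signal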
# Target sequence (O88943 whole entry, looked up): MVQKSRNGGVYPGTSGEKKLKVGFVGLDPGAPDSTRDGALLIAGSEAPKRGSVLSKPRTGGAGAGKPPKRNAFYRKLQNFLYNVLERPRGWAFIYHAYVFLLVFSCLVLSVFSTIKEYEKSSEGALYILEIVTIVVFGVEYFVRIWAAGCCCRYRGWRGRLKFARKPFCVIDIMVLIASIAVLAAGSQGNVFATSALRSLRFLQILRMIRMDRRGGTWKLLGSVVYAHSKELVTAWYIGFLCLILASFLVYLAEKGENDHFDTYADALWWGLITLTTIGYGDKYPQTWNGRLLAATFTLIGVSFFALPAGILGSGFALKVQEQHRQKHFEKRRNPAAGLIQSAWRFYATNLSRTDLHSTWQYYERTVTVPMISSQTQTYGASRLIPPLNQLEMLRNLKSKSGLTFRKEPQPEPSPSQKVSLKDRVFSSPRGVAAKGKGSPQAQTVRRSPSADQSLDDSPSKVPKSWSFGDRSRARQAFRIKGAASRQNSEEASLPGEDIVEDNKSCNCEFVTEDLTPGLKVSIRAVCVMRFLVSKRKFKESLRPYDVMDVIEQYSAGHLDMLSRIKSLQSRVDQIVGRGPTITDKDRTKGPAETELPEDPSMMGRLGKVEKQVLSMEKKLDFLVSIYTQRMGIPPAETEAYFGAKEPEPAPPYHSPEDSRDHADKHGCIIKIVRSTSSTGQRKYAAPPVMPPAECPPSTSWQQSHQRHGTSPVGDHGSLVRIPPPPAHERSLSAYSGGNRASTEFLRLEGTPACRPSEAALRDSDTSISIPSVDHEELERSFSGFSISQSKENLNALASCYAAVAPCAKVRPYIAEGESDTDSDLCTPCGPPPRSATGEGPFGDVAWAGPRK
# KCNQ2 block – inhibitors of rat KCNQ2 potassium channel | O88943 | CHO-K1 KCNQ2, FluxOR thallium flux, 20 min; hits give low values | B-score at 10 µM | hit rate 1.1% among 310,000;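 active means fluorescence ratio B-score at most minus 3 library SDs, with starting brightness B-score within 2 library SDs, cut at about -5.5 in these data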
# * marks the source's active call; other numbers are inactive results; i = inactive; / = not tested or not shown.
SMILES,KCNQ2 enhance,KCNQ2 block
C/C(N)=C(/C#N)C(=O)CSc1nc2ccccc2c(=O)n1Cc1ccc(C)cc1,/,i
COC(=O)c1cn(NC(=O)C2CCC(C)CC2)c(=O)c2ccccc12 (configuration not stated),/,i
Cn1ncc(Cl)c1C(=O)N1CCN(S(=O)(=O)c2ccc(Cl)s2)CC1,/,i
COc1ccccc1NC(=O)OC(C)c1ccc(Cl)cc1 (configuration not stated),-5.8,-5.8*
COc1cccc(C(c2nnnn2CCc2ccccc2)N2CCN(c3ccccc3)CC2)c1OC (configuration not stated),-6.7,-6.7*
O=C(/C=C/c1ccc(Cl)cc1)N1CCOCC1,0.41,i
COc1ccc(C(C#N)=C2C=CC(=NO)C=C2)cc1,-5.7,-5.7*
Cn1c(=O)c(/C=C/c2ccc(F)cc2)nc2ccccc21,-5.9,-5.9*
COc1ccc(NC(=S)N/N=C/c2cccn2Cc2ccc(F)cc2)cc1,1.4,i
CCN(CC)S(=O)(=O)c1cccc(-c2nnc(SC(C)C#N)n2Cc2ccccc2)c1 (configuration not stated),/,i
CCOC(=O)C1(CC2CC2)CCN(C(=O)c2cccnc2C)CC1,-6.4,-6.4*
COC1c2ccccc2C(=O)N1CCc1ccc(Cl)cc1 (configuration not stated),/,i
Cc1ccc(OCCNCc2ccccc2)c(C)c1,/,i
CCOc1cc(Cl)c(CNCCCN2CCOCC2)cc1OC,1.2,i
CCCN(CC1CC1)C(=O)COc1ccccc1C(=O)NCc1ccccc1,-7.7,-7.7*
Cc1c(Cc2ccccc2)c(=O)oc2c(C)c(OC(C)C(=O)N[C@@H](Cc3ccccc3)C(=O)O)ccc12 (some centres not stated),-7.7,-7.7*
Cc1ccccc1OCCC(=O)OCC(=O)Nc1c(C)nn(-c2ccccc2)c1C,1.8,i
OCCC1CN(Cc2ccc3nsnc3c2)CCN1CCc1ccccc1 (configuration not stated),0.09,i
COc1ccccc1CNC(=O)c1cc(-c2ccccc2)nn1CC1CC(c2cccnc2)=NO1 (configuration not stated),-6.1,-6.1*
Cc1ccc(CNC(=O)[C@H](C)N2C(=O)N3CCc4c([nH]c5ccccc45)[C@@]3(C)C2=O)cc1,0.06,i
CCOc1ccccc1Nc1ccnc2cc(Cl)ccc12,0.02,i
COc1ccccc1CC(=O)Nc1cccc2ccccc12,/,i
COc1ccc(NC(=O)c2sc3nc(N4CCOCC4)c4c(c3c2N)CC(C)(C)OC4)cc1,/,i
CN(C)C(=O)c1cc(Cl)ccc1Sc1cc(Cl)ccc1Cl,/,i
CCCC(O)(c1ccc(OC)cc1)C(CN1CCOCC1)c1ccc(Cl)cc1 (configuration not stated),5.2,i
SMILES,KCNQ2 enhance,KCNQ2 block
S=C(NCCCN1CCOCC1)N1CCN(c2nc(-c3ccc(Cl)cc3)cs2)CC1,/,i
C=CCc1ccc(OCCn2cccc2C=O)c(OC)c1,7.6*,i
CSc1ncccc1C(=O)Nc1ccc(S(=O)(=O)NC2=NCCCCC2)cc1,0.2,i
Cc1[nH]c2ccc(C(=O)NCc3ccccn3)cc2c1C,0.47,i
Cc1ccc(C2(c3ccc(C)cc3)CC2C(=O)Nc2ccc([N+](=O)[O-])cc2O)cc1 (configuration not stated),-7.8,-7.8*
CCOC(=O)C1(CCc2ccccc2)CCN(Cc2cccc3nccnc23)CC1,-5.9,-5.9*
COc1ccc(/C=N/Nc2nc(C)cc(-c3ccccc3)n2)c(OC)c1,1.8,i
CCC1(c2ccccc2)C(=O)N(C(=O)OC(C)(C)C)N1C(=O)OC(C)(C)C (configuration not stated),-6.5,-6.5*
Cc1cccc(/C=C2\Sc3ccc(C(=O)N4CCC(C)CC4)cc3N(C)C2=O)c1,-6.5,-6.5*
CS(=O)(=O)N(CC(=O)NCc1ccccc1)Cc1ccc(Cl)cc1,/,i
COc1ccc2cc(-c3[nH]ncc3CN3CCCN(c4ccccc4)CC3)ccc2c1,/,i
Cc1nnc2ccc(-c3ccc(NS(=O)(=O)c4ccc(F)cc4F)cc3)nn12,2.6,i
O=C(CCCC(=O)OCC(Cl)=C(Cl)Cl)Nc1ccc(F)cc1,9.2*,i
O=C(NC(=S)Nc1cccnc1)c1ccccc1,0.03,i
Cc1ccc(C2=NOC(=O)/C2=C\c2ccccc2)cc1,0.59,i
Cc1ccc(NC(=O)NC2CCCc3ccccc32)cc1 (configuration not stated),-5.8,-5.8*
Cc1onc(-c2ccc3c(c2)OCO3)c1-c1ccc2[nH]ccc2c1,-7.9,-7.9*
C/C(=N\NC(=O)CNC(=O)c1ccccc1F)c1ccco1,/,i
O=C(NCCc1ccccc1)c1cccc(N2CCCC2=O)c1,/,i
O=C(Nc1ncc2c(n1)-c1ccccc1CC2)c1ccc(F)cc1,4.5,i
Cc1ccc(C)c2nc(SCC(=O)N3CCCc4ccccc43)c(C#N)cc12,-7.7,-7.7*
COc1ccc(OC)c(NC(=O)NNC(=O)COc2ccc(-c3ccccc3)cc2)c1,/,i
COc1cc(NC(=S)NCc2cccnc2)cc(OC)c1OC,0.03,i
CC(=O)N1CCOc2ccc(S(=O)(=O)NCCc3ccc(C)cc3)cc21,/,i
COc1ccc(-c2cccc(NC(=O)c3ccc4c(c3)OCO4)c2)nn1,1.5,i
SMILES,KCNQ2 enhance,KCNQ2 block
CC(C)CC(NC(=O)CNC(=O)C1O[C@@H]2OC(C)(C)O[C@@H]2[C@H]2OC(C)(C)O[C@@H]12)C(=O)O (some centres not stated),/,i
Cc1cccnc1Nc1nc(-c2ccccc2)cs1,-7.8,-7.8*
O=C(NCc1ccco1)C1CCN(c2ccc(S(=O)(=O)N3CCOCC3)cc2[N+](=O)[O-])CC1,/,i
O=C(CC(NC(=O)c1ccccc1Cl)c1ccccc1)NCCc1ccc(Cl)cc1 (configuration not stated),/,i
CC(=O)NC1C(=O)N=C(SCC(=O)Nc2ccc(C(F)(F)F)cc2Cl)NC1=O (configuration not stated),0.97,i
O=C(Nc1cc(S(=O)(=O)N2CCCCC2)ccc1Oc1ccccc1)C1=COCCO1,/,i
CCOc1ccc(C(C)NC(=O)c2cccs2)cc1OCC (configuration not stated),0.05,i
c1cc2cc(-c3c(-c4ccc5c(c4)OCO5)noc3-c3ccsc3)ccc2[nH]1,/,i
Cn1ccnc1Sc1nc(Nc2cccc(Cl)c2)nc(N2CCOCC2)n1,-6.2,-6.2*
CC1CN(S(=O)(=O)c2cccc(C(=O)OC(C)C(=O)NC3CCCCC3C)c2)CC(C)O1 (configuration not stated),/,i
CCn1ncc(/C=N/NC(=O)c2ccc3c(c2)OCO3)c1C,/,i
Cn1cc(Br)c(NS(=O)(=O)c2ccc(Cl)s2)n1,0.06,i
CC1(C)C2CCC1(CS(=O)(=O)NCc1ccc(Cl)cc1Cl)C(=O)C2 (configuration not stated),-5.9,-5.9*
COP(=O)(OC)c1nc(-c2cccc3ccccc23)oc1N1CCCCC1,/,i
CCOC(=O)c1cnn(-c2ccccc2)c1-n1cccc1C(=O)C(=O)N(CC)CC,0.3,i
CC1CCN(CCCNC(=O)c2ccc3c(Cl)c4c(nc3c2)CCCC4)CC1,/,i
CC(=O)OCC(=O)Nc1c(C)cc(C)cc1C,0.64,i
COc1cccc(NC(=O)c2cc(-c3ccc(OC)cc3OC)nc3ccccc23)c1,-6.4,-6.4*
CC(=O)N1c2ccccc2C(C)(c2ccccc2)CC1(C)C (configuration not stated),/,i
